High-throughput results as filed in PubChem.
HIF-2a inh: HIF-2a reporter inhibitors, primary screen, luminescence, 786-0 RCC cells | 786-0 RCC cells HIF-2a reporter, luciferase luminescence, overnight | inhibition, % at 18.8 µM | actives 0.72% (n = 360,000) | AID 624352, 2012;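 active = inhibition of the luminescence signal of 40% or more relative to plate controls, in a single-dose primary screen at 18.75 µM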
Peg3 prom inh: Peg3 promoter-driven luciferase inhibitors, primary screen, cell-based, HeLa, luciferase luminescence | HeLa PEG-Prom luciferase reporter, overnight | actives 1.7% (n = 360,000) | AID 588405, 2011 | inhibition, % at 20 µM;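 active = inhibition of at least 50% at 20 µM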
KKLEB tox: cytotoxicity in KKLEB CF airway cells, primary screen, cytotoxicity control for CF NF-kB inhibitor project, cell-based, uHTS, fluorescence assay plates; activity change (cytotoxicity), % at 5 µM; KKLEB CF airway cells viability, ATPlite luminescence, overnight; stronger effect = lower value; cells stimulated with P. aeruginosa culture filtrate; AID 602141, 2011; actives 0.36% (n = 360,000);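 active = corrected activity change at or below -50% at 5 µM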
CF NFkB inh: inhibitors of PAF-induced NF-kB signaling, primary screen, cell-based, GFP fluorescence, uHTS | KKLEB NF-kB-GFP reporter, GFP fluorescence overnight | inhibition, % at 5 µM | actives 0.86% (n = 360,000) | AID 588850, 2011;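 active = at least 50% inhibition at 5 µM, scaled per plate between neutral and stimulator controls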;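 also: PAF is a Pseudomonas aeruginosa culture filtrate used as stimulus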
TROY NFkB inh: inhibitors of TROY-driven NF-kB signaling, primary screen, Q293 LMP1-TROYcd cells, NF-kB luciferase, uHTS; Q293 LMP1-TROYcd NF-kB luciferase reporter, 4 h; inhibition, % at 10 µM; actives 0.98% (n = 360,000); AID 1347056, 2019;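 active = compounds whose plate-normalised and pattern-corrected inhibition of the luciferase reporter signal at the single screening dose is 50% or more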
TWEAK-Fn14 inh: inhibitors of TWEAK-Fn14 signaling, primary screen, luciferase reporter cells, uHTS | inhibition, % at 10 µM | actives 2% (n = 360,000) | TWEAK-stimulated Fn14 reporter cells, luciferase luminescence, 8 h; in the data active = inhibition above about 50%
Mdm2-MdmX confirm: retested Mdm2-MdmX interaction blockers, confirmation, cell-based, luminescence, single concentration, set 2 | SaOS-2 split-luciferase Mdm2/MdmX complementation | inhibition, % at 8 µM | actives 99% (n = 740) | shares compounds with HIF-2a inh;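 active = mean inhibition of the luminescence signal across two replicates at or above 26 percent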
Target sequence (O15151 whole entry, looked up): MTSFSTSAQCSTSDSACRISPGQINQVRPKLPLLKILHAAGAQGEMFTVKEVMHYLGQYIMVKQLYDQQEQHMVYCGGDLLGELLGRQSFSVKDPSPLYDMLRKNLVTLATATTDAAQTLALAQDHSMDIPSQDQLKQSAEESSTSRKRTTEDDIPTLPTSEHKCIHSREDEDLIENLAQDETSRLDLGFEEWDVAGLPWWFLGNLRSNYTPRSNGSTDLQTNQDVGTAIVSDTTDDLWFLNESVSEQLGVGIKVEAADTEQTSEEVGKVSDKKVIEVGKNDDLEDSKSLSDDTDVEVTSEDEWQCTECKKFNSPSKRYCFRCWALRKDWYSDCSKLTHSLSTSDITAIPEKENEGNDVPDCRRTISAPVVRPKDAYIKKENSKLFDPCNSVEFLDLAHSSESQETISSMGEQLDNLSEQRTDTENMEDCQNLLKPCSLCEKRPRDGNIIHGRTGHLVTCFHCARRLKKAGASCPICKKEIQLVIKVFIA
Target sequence (Q00987 whole entry, looked up): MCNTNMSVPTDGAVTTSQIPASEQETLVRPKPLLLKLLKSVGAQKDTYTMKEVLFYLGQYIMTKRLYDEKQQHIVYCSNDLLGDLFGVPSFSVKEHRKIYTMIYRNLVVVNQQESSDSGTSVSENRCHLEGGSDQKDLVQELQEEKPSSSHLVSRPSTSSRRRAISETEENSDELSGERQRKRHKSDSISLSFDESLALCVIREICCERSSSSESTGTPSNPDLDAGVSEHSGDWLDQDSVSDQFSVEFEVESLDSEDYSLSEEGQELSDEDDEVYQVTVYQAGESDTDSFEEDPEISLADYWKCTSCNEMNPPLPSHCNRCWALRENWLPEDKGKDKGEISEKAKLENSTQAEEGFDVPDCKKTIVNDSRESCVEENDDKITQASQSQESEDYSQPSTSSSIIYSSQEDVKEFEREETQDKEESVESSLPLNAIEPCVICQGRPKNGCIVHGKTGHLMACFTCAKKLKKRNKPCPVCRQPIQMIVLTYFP
HIF-2a conf: HIF-2a reporter inhibitor retest, confirmation, luminescence, 786-0 RCC cells. shares compounds with HIF-2a inh. HIF-2a luciferase reporter luminescence, overnight. inhibition, % at 18.8 µM. actives 56% (n = 1,800);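 active = mean inhibition across four replicates of at least 40 percent at the single tested concentration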
HIF-1a counter: HIF-1a luciferase reporter signal reduction – MiaPaCa-2 cells, single concentration, counter-screen for HIF-2a inhibitor project, confirmation. shares compounds with HIF-2a inh. MiaPaCa-2 HIF-1a luciferase reporter, desferoxamine, overnight. inhibition, % at 18.8 µM. actives 72% (n = 1,800);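 active = mean inhibition of the reporter signal across four replicates at the single tested dose of 50% or more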
Numbers stand for hits; n = inactive; x = no result given. An excerpt weighted towards active compounds, which were near 4% of everything screened.

SMILES	HIF-2a inh	Peg3 prom inh	KKLEB tox	CF NFkB inh	TROY NFkB inh	TWEAK-Fn14 inh	HIF-2a conf	HIF-1a counter	others
CCCCCc1ccc(OCCCC[n+]2ccc(C)cc2)c(CCCCC)c1	n	100	-67	75	50	68	x	x	Mdm2-MdmX confirm=103
CCOc1ccc2nc(C)cc(Nc3ccc4c(c3)OCCO4)c2c1	45.4	87.6	n	n	n	n	n	n
COCCn1c(C)cc(C(=O)CSc2nc(C)c(C)c(C)n2)c1C	n	n	n	n	n	n	x	x
Cc1nn(-c2ccccc2Cl)c(Cl)c1/C=N/Nc1cccc(C(=O)O)c1	58.2	n	n	n	n	n	51.7	n
N#C/C(=C\c1ccc(Cl)c([N+](=O)[O-])c1)c1ccccn1	43	93	n	n	n	n	n	95
FC(F)(F)c1cnc(NNC(=S)Nc2ccc(Cl)cc2)c(Cl)c1	48	n	n	n	59	61	52	n
CC(C)(C)C(=O)NC(=S)NNC(=O)c1sc2ccccc2c1Cl	78	78	-66	71	86	100	n	100
COc1ccc(-c2ccc(CN3C(CC(C)C)C(=O)N(Cc4cn(Cc5ccco5)nn4)CCS3(=O)=O)cc2)cc1OC (centres undefined)	n	n	n	n	n	n	x	x
CCC(OC(=O)c1ccc(S(C)(=O)=O)c([N+](=O)[O-])c1)C(=O)NC1C2CC3CC(C2)CC1C3 (centres undefined)	81.1	96.4	-74.2	103.6	n	100.1	n	104.5
COc1ccc(C(OCC(O)CNCCc2ccc(S(N)(=O)=O)cc2)c2ccc(OC)cc2)cc1 (centres undefined)	n	n	n	n	n	n	x	x
COc1ccc(C(O)c2ncc(-c3ccccc3)[nH]2)c(OC)c1 (centres undefined)	n	n	n	n	n	n	x	x
Cc1cc2oc(=O)cc(Cn3ncc(Cl)c(Cl)c3=O)c2cc1Cl	n	106.1	-68.7	87.8	82.6	79.8	x	x	Mdm2-MdmX confirm=103.0
COc1cc(NC(=O)c2ccccc2)c(OC)cc1NC(=O)CN1CCN(c2ccccn2)CC1	n	n	n	n	n	n	x	x
O=C(O)c1cccc(CSc2nnc(COc3ccccc3)o2)c1	73	n	n	n	n	n	73	n
Nc1ncnc2c(C3OC(CO)C(O)C3O)c[nH]c12 (centres undefined)	50	96	-53	83	71	101	n	106
Cc1nc2cc(-c3ccccc3)nn2c(C)c1CCC(=O)N1CCN(c2ccccc2)CC1	69	n	n	n	n	n	79	53
CCc1nc2ccc(C(=O)NCCN3CCOCC3)cn2c1N(C=O)Cc1ccc(OC)cc1	n	n	n	n	n	n	x	x
O=C(O)c1ccc(C(=O)c2cc([N+](=O)[O-])cc([N+](=O)[O-])c2)cc1	n	n	n	n	n	n	x	x
Cc1nn(C2CCS(=O)(=O)C2)c2nc(C3CC3)cc(C(=O)Nc3ccc(C(N)=O)cc3)c12 (centres undefined)	n	n	n	n	n	n	x	x
N=c1c(C(=O)NC2CCCCC2)cc2c(=O)n3ccccc3nc2n1Cc1ccc(F)cc1	n	n	n	n	n	n	x	x
O=C(CN(C(=O)CCC(=O)Nc1ccccn1)c1ccccc1F)NCc1ccc2c(c1)OCO2	n	n	n	n	n	n	x	x
CC(=O)Nc1ccc(NC(=O)COC(=O)[C@@H]2CCCN2C(=O)c2cccs2)cc1	n	n	n	n	n	n	x	x
